Source: PubChem
A selection: hits, their analogues and other compounds. The true share with any hit is near 4.6%.
TRHR enhancer: TRH receptor (human) allosteric enhancement | P34981 | 360,000 compounds, 0.66% hits | TRHR cells, fluo-8 calcium fluorescence, EC20 TRH enhancement | enhancement, % at 2 µM; in the data active means enhancement above about 30%
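TRHR-expressing cells loaded with fluo-8 calcium dye were read kinetically (ex 480/em 530) during compound addition, then stimulated with an EC20 of TRH (10 nM final). Enhancement of the Gq-mediated intracellular calcium response was scored.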
D1 PAM: potentiators of human D1 dopamine receptor; HEK293 TREx D1 cells, calcium flux, dopamine EC20 potentiation; 360,000 compounds, 0.036% hits; AID 504651; potentiation, % at 10 µM; P21728; in the data active means potentiation above about 30%
Target sequence (P21728 whole entry, looked up): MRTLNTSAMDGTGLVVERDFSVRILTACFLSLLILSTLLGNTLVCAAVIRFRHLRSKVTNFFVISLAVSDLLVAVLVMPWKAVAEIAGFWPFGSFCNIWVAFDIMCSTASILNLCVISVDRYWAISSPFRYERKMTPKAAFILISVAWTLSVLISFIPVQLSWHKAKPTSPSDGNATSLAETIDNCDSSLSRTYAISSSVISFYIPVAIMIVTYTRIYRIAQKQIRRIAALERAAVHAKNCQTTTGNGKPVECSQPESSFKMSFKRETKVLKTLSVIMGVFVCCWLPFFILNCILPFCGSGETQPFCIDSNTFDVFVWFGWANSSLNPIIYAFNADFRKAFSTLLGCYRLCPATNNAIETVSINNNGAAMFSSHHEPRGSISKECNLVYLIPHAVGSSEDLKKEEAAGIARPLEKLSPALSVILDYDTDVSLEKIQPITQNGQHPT
TRHR ag: agonists of human TRH receptor; P34981; TRHR cells, calcium flux fluo-8, FDSS agonist mode; activation, % at 2 µM; 360,000 compounds, 0.18% hits; AID 493084
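Steps: seed TRHR cells overnight; add fluo-8 no-wash Ca dye, RT 30 min–1.5 h; record 10 s baseline; pin-transfer compounds; monitor fluorescence 1 cycle/s for the agonist window. Calcium increases flag candidate agonists.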
D1 ag: activates the human D1 dopamine receptor; P21728; HEK293 T-REx D1 cells, calcium flux, agonist mode; activation, % at 2 µM; 360,000 compounds, 1% hits; AID 504660
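Agonism was scored from calcium flux recorded over 180 s (1 read/s) after pintool compound addition, following a 10-cycle baseline. Cells were inducible force-coupled HEK293 TREx D1, plated overnight at 30 C and loaded with no-wash calcium dye.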
D1 antagonist: human D1 dopamine receptor antagonism. P21728. HEK293 TREx D1 cells, calcium flux, dopamine EC80; stronger effect = lower value. activity change, negative = inhibition, % at 10 µM. 360,000 compounds, 3.2% hits. AID 504652; in the data active means activity change below about -30%
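Antagonism measured as reduced calcium response to an EC80 dopamine addition following 180 s compound pre-read; cells were inducible HEK293 Trex D1 plated overnight at 30 C, read kinetically at 1 cycle/sec.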
Epigenetic derep: derepresses silenced GFP reporter in murine cells; 280,000 compounds, 0.2% hits; murine LDR cells, GFP reporter derepression, 30 h; AID 1865; Potency, µM (doses to about 53.9 µM), actives largely listed as activators; active means well fitted activation curve with a large enough effect; inconclusive means small, poorly fitted or top-dose-only effect; further: nearly all actives have a fitted effect of over 60% in size
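Reporter derepression read as number of fluorescent GFP-positive objects, 20-120 um in size, counted by laser-scanning cytometer. Mouse LDR line with an epigenetically silenced CMV-GFP locus; compound incubation 30 h, 37 C.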
Each line names hits and unclear results; the compound was inactive in the other large screens; ! = not confirmed by another sample. Unless noted, no stated cut-off is given here; in the data, active means activation above about 30%; inactive means the rest.

COc1ccc(CCNC(=O)CSCc2nc(-c3ccc(OC)c(OC)c3)oc2C)cc1OC	none
CCc1cc(=O)n2c([nH]c3ccccc32)c1C#N	none
CC1CCN(c2nc(-c3ccccc3)c(C#N)c(=O)[nH]2)CC1	D1 antagonist -38.9
Cc1ccc(S(=O)(=O)N(C)CC(=O)N2CCCC2)cc1	none
COc1ccc(CCNC(=O)Cc2c(C)c3ccc(O)c(C)c3oc2=O)cc1OC	none
COc1ccc(COC(=O)CCS(=O)(=O)c2ccc(C)cc2)cc1	D1 antagonist -44 (no result: Epigenetic derep)
Cc1ccc(S(=O)(=O)N2CCCN(C(C)c3nc4ccccc4c(=O)[nH]3)CC2)cc1 (centres undefined)	D1 antagonist -38.0 (no result: Epigenetic derep)
O=C(Cc1nnc(-c2cc3ccccc3[nH]2)s1)Nc1cc(C(F)(F)F)ccc1Cl	D1 antagonist -34.3! (no result: Epigenetic derep)
O=C(Nc1ccc(Nc2ccccc2)cc1)c1ccc(F)cc1	none (no result: Epigenetic derep)
Cc1cc(C)n(-c2ccc(N3CCOCC3)nn2)n1	none
Cc1ccc(S(=O)(=O)Nc2ccc3nc(C)sc3c2)cc1	D1 antagonist -34
Oc1ccc(CN2CCN(c3ccccc3)CC2)c2cccnc12	Epigenetic derep 3.5µM
Cn1nnnc1Sc1ncnc2scc(-c3cccc([N+](=O)[O-])c3)c12	none (no result: Epigenetic derep)
O=C(Nc1ccc(F)cc1F)N1CCc2c(sc3c2CCCC3)C1c1ccc(F)cc1 (centres undefined)	none
Cc1ccc(NN2C(=O)C=C(c3ccc(Cl)cc3)C2=O)cc1	D1 antagonist -39.0
Cc1ccc(S(=O)(=O)N2CCOCC2)cc1NC(=O)COC(=O)Cn1c(C)csc1=O	D1 antagonist -30.6 (no result: Epigenetic derep)
Oc1ccc(CN2CCCCC2)c2cccnc12	Epigenetic derep inconclusive
CC(C)(C)C(=O)Nc1cccc(C(=O)OCc2cc(=O)n3nc(C4CCCCC4)sc3n2)c1	none
Cc1oc2ncnc(N3CCOCC3)c2c1C(=O)NCc1ccccc1	none
CC(C)N(Cc1nc(-c2ccccc2)no1)C(=O)CCCN1C(=O)c2ccccc2C1=O	D1 antagonist -49
CCN(CC)CCNS(=O)(=O)c1ccc(C(=O)NN)cc1	D1 antagonist -34.9
CC(=O)c1cccc(NS(=O)(=O)c2cccc(S(=O)(=O)c3ccc(Br)cc3)c2)c1	D1 antagonist -41
COc1ccc(C(=O)N/N=C/c2cccnc2)cc1	none (no result: Epigenetic derep)
Cc1csc(NC(=O)c2cccc(S(=O)(=O)N3CCCCC3)c2)n1	none
Cc1cccc(NC(=O)c2sc3nc4c(cc3c2N)CN(C(C)C)CC4)c1	none
CN(C)S(=O)(=O)c1ccc2c(c1)N(CC(=O)Nc1ccc(F)cc1)C(=O)CS2	none
Cc1cccc(N(CC(=O)NC2CCCC2)C(=O)CCC(=O)Nc2nc(C)cs2)c1	none (no result: Epigenetic derep)
CN1CCN(CCC(=O)Nc2ccccc2)CC1	D1 antagonist -36 (no result: Epigenetic derep)
Cc1ccc(NC(=O)CN2CCOCC2)cc1C	D1 antagonist -39.6 (no result: Epigenetic derep)
N#Cc1cnn2ccc(-c3ccc4c(c3)CCC4)nc12	D1 antagonist -31
O=C1NC2(NN1c1ccccc1)C1CC3CC(C1)CC2C3 (centres undefined)	D1 ag 43.2
COc1ccc(C(=O)C[n+]2ccc3c(c2)nc(-c2cc(OC)c(OC)cc2OC)n3C)cc1	D1 antagonist -30.9
CCc1ccc(-n2nnc(-c3nc(-c4ccc(C)cc4)no3)c2N)cc1	none
Cc1ccc(CNC(=O)c2ccc(N3CCCC3)c(NC(=O)Nc3ccc(F)c(Cl)c3)c2)cc1	none
O=S(=O)(c1ccccc1)N1CCN=C1SCc1cccnc1	none
CCCCCCOc1ccc(/C(C)=N/NC2=NCCN2)cc1	D1 ag 39.1 (no result: Epigenetic derep)
N#Cc1c(NC(=O)Cn2cnc3ccccc3c2=O)oc(-c2ccccc2)c1-c1ccccc1	D1 antagonist -55
CCN(c1ccccc1)S(=O)(=O)c1nnc(NC(=O)COc2ccc(OC)cc2)s1	Epigenetic derep inconclusive
Cc1ccc(S(=O)(=O)c2c(Nc3cc(C)ccc3C)sc(C(=O)c3ccc4c(c3)OCO4)c2N)cc1	D1 ag 84
COc1ccc2c(C)c(CCC(=O)NCc3ccc(C)cc3)c(=O)oc2c1	none
OC(COc1ccccc1Cl)CN1CCN(CC(O)COc2ccccc2Cl)CC1 (centres undefined)	D1 ag 99.0, D1 antagonist -81.7
COc1ccc(CN=Cc2[nH]c3ccc(Br)c(Cl)c3c2O)cc1	Epigenetic derep inconclusive
CCCC[C@@H]1CN2[C@H](c3ccc(Br)cc3)[C@@H](C)CC[C@H]2C(=O)O1	none (no result: TRHR enhancer, D1 PAM, TRHR ag, D1 ag, D1 antagonist)
O=C(O)c1ccc2c(c1)C(=O)N(N1C(=O)c3ccccc3C1=O)C2=O	TRHR enhancer 31
Cc1ccc(-c2cc(C(F)(F)F)c(C#N)c(SCC(=O)Nc3ccccc3F)n2)cc1	D1 ag 72
Cc1ccc(S(=O)(=O)N2CCCCC2)cc1C(=O)NCc1ccccn1	none (no result: Epigenetic derep)
CCOP(=O)(OCC)c1nc(-c2ccc(Br)cc2)oc1N1CCCCC1	D1 antagonist -45 (no result: Epigenetic derep)
CCOP(=O)(c1ccccc1)c1nc(-c2ccc(F)cc2)oc1N1CCCCC1 (centres undefined)	D1 ag 33
CC1(C)Cc2nc3sc4c(=O)n(Cc5ccccc5)cnc4c3cc2CS1	Epigenetic derep inconclusive
CC(C)CCNC(=S)Nc1ccc(Br)cc1	D1 antagonist -33
CC(=O)c1ccc(NC(=O)Nc2ccc(Cl)cc2)cc1	D1 antagonist -35
COc1ccc(NC(=O)c2sc3nc(-c4cccnc4)ccc3c2N)cc1	Epigenetic derep inconclusive
Cc1ccc(CN2CCC(CNC(=O)Nc3c(C)cccc3C)C2)cc1 (centres undefined)	none
COc1ccc(S(=O)(=O)N2CCCCCC2)cc1N(C)S(=O)(=O)c1ccccc1	D1 antagonist -42
Cc1cc(OCC(=O)Nc2ccc(S(=O)(=O)N3CCN(C)CC3)cc2)cc(C)c1Cl	D1 antagonist -70
O=C(CSc1nc2ccccc2c2nc(-c3ccccc3)nn12)Nc1ccc(F)cc1	none
